# Reference: the supplement of paper PMC7156485
# ± gives the standard deviation of the averaged measurements.
# Tests used:
# Details in all cases: concentration: 10 µM; 24 h
# HCC1569 [1] = assay: cell number relative to DMSO (% of DMSO); higher = more cells (less growth inhibition / toxicity)
# In short: (§1)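 HCC1569 and TDF cells (800 per well, 384-well plates, RPMI with 10% FBS) were treated with compounds at 10 µM for 24 h at 37 °C, in triplicate. Cells were fixed in 3.7% formaldehyde and stained with a rabbit anti-H1.0 antibody, an AlexaFluor 647 secondary and DAPI; six fields per well were imaged at ×10. H1.0 nuclear intensity or cell number is expressed as percent of the plate DMSO control, taking the median of replicates. HCC1569 values were smoothed for positional effects.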
# TDF [2] = assay: as above
# In short: as §1
# TDF [3] = assay: H1.0 immunofluorescence intensity relative to DMSO (% of DMSO); higher = stronger H1.0 induction, active = 120 or more
# In short: as §1
# HCC1569 [4] = assay: H1.0 immunofluorescence intensity relative to DMSO (% of DMSO); higher = stronger H1.0 induction, active = 140 or more
# In short: as §1
# 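Wherever H1.0 immunofluorescence intensity relative to DMSO is given: TDF is a line of transformed human dermal fibroblasts of mesenchymal origin.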
# 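Wherever cell number relative to DMSO is given: TDF denotes transformed human dermal fibroblasts of mesenchymal origin.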
Structure (SMILES),cell number (HCC1569 [1]),cell number (TDF [2]),H1.0 immunofluorescence intensity (TDF [3]),H1.0 immunofluorescence intensity (HCC1569 [4])
C[N+](C)(C)CCOC(N)=O.[Cl-] [Carbachol],105,120,100 (inactive),96.9 (inactive)
O=C(Nc1c(Cl)cncc1Cl)c1ccc(OC(F)F)c(OCC2CC2)c1,99.9,92.1,95.6 (inactive),101 (inactive)
CCCCCC=CCC(O)C=CC=CC=CC(O)CCCC(=O)O (stereo unspecified) [Leukotriene B4],105,98.8,93.3 (inactive),102 (inactive)
O=C(NCCO)c1cccc(-c2cc(Nc3ccc(OC(F)(F)F)cc3)ncn2)c1,91.1,94.8,110 (inactive),119 (inactive)
Cl.c1ccc2c(CC3=NCCN3)cccc2c1 [Naphazoline hydrochloride],96.1,108,91.2 (inactive),90.2 (inactive)
CN1C(CC(=O)c2ccccc2)CCCC1CC(O)c1ccccc1.Cl (stereo unspecified),102,90.9,102 (inactive),99.2 (inactive)
CCCNCC(O)COc1ccccc1C(=O)CCc1ccccc1.Cl [(S)-(-)-propafenone hydrochloride],98.4,104,90.3 (inactive),111 (inactive)
CC(=O)NC(CSCC=C(C)CCC=C(C)CCC=C(C)C)C(=O)O (stereo unspecified) [Acetyl-farnesyl-cysteine],100,104,97.2 (inactive),96.3 (inactive)
CCCCCCCOc1cc2c(cc1/C(C)=C/c1ccc(C(=O)O)cc1)C(C)(C)CCS2(=O)=O,96.9,101,88.9 (inactive),102 (inactive)
CCN(CC)CCNC(=O)c1c(C)[nH]c(C=C2C(=O)Nc3ccc(F)cc32)c1C [Sunitinib],92.1,58.7,106 (inactive),173 (active)
CCOC(=O)C(C)(C)Oc1ccc(Cl)cc1 [Clofibrate],102 ± 2.9,99.8 ± 6.2,99.5 (inactive),94.7 (inactive)
"CC(C)(C)C1(O)CCN2CC3c4ccccc4CCc4cccc(c43)C2C1.Cl (single isomer, unassigned; (+)) [(+)-Butaclamol.HCl]",106,108,95.7 (inactive),100 (inactive)
O=C1NC(=O)C(c2ccccc2)(c2ccccc2)N1 [Phenytoin],104,98.5,95.8 (inactive),110 (inactive)
CC(=O)OC1CC2CCC3C(CCC4(C)C3CC([N+]3(C)CCCCC3)C4OC(C)=O)C2(C)CC1N1CCCCC1 (stereo unspecified) [Vecuronium],103,95.7,99.2 (inactive),110 (inactive)
O=C1C=C(CO)OCC1=O [5-hydroxy-2-(hydroxymethyl)-4H-pyran-4-one],105,94.6,92.9 (inactive),92 (inactive)
"CC(=O)Oc1ccccc1C(=O)Nc1ncc([N+](=O)[O-])s1 [2-{[(5-nitro-1,3-thiazol-2-yl)amino]carbonyl}phenyl acetate]",89.4,95.5,98.5 (inactive),103 (inactive)
CCCCCCC(C(C)O)n1cnc2c(N)ncnc21.Cl (stereo not drawn) [erythro-9-(2-Hydroxy-3-nonyl)adenine hydrochloride],104,108,90.1 (inactive),88.6 (inactive)
NC(=O)c1cccc(N)c1 [3-aminobenzamide],98.6,102,90.5 (inactive),87.7 (inactive)
O=c1[nH]c(=O)n([C@H]2C[C@H](O)[C@@H](CO)O2)cc1/C=C/Br [(E)-5-(2-Bromovinyl)-2'-deoxyuridine],104,100,97.3 (inactive),87.7 (inactive)
Nc1ccc(CCNc2ncnc3c2ncn3C2OC(CO)C(O)C2O)cc1 (stereo unspecified) [N6-2-(4-Aminophenyl)ethyladenosine],101,109,85.9 (inactive),94 (inactive)
CN1CCCN=C1C=Cc1cccs1.O=C(O)c1cc2ccccc2c(Cc2c(O)c(C(=O)O)cc3ccccc23)c1O [Pyrantel Pamoate],94.4,109,88.8 (inactive),115 (inactive)
CCC1(c2ccccc2)NC(=O)N(C)C1=O (stereo unspecified) [Mephenytoin],100,109,98.5 (inactive),104 (inactive)
CCCCCC=CCC=CCC=CCC=CCCCC(=O)O [Arachidonic acid],104 ± 6.4,93.9 ± 1.1,101 (inactive),105 (inactive)
O=c1cc(-c2ccccc2)oc2cc(O)ccc12 [7-Hydroxyflavone],103,104,96.8 (inactive),88.8 (inactive)
CCCCCCCCCCCCCCSCC(=O)O [Tetradecylthioacetic acid],104,107,85.8 (inactive),102 (inactive)

Structure (SMILES),cell number (HCC1569 [1]),cell number (TDF [2]),H1.0 immunofluorescence intensity (TDF [3]),H1.0 immunofluorescence intensity (HCC1569 [4])
COc1ccc2cc1Oc1ccc(cc1)CC1c3cc(c(OC)cc3CCN1C)Oc1c(OC)c(OC)c(OC)c3c1C(C2)N(C)CC3 (stereo unspecified) [Hernandezine],93.5,93,106 (inactive),110 (inactive)
COCCCCC(=NOCCN)c1ccc(C(F)(F)F)cc1.O=C(O)C=CC(=O)O [Fluvoxamine maleate],98.6,97.1,95.3 (inactive),92.4 (inactive)
CC(C)n1c(C=CC(O)CC(O)CC(=O)O)c(-c2ccc(F)cc2)c2ccccc21 (stereo unspecified) [Fluvastatin],96.3,64.5,148 (active),103 (inactive)
CCCCc1oc2ccccc2c1C(=O)c1cc(I)c(OCCN(CC)CC)c(I)c1.Cl [Amiodarone hydrochloride],98.5,92,98.9 (inactive),101 (inactive)
"CCCCC(C)(O)CC=CC1C(O)CC(=O)C1CCCCCCC(=O)O (stereo unspecified) [Misoprostol, free acid]",100,85.8,95.6 (inactive),98.8 (inactive)
CC1CS(=O)(=O)CCN1/N=C/c1ccc([N+](=O)[O-])o1 (stereo unspecified),96.4,102,98.5 (inactive),95.5 (inactive)
CC(N)=NCCC[C@H](N)C(=O)O.Cl [L-N5-(1-Iminoethyl)ornithine hydrochloride],101,108,92.8 (inactive),93.3 (inactive)
COc1ccc(-c2coc3cc(O)ccc3c2=O)cc1 [Formononetin],104,103,87.5 (inactive),80.9 (inactive)
COc1ccc(CN(CCN(C)C)c2ccccn2)cc1.O=C(O)C=CC(=O)O [Pyrilamine maleate],103,104,99.6 (inactive),100 (inactive)
NCC1OC(OC2C(N)CC(N)C(OC3OC(CO)C(O)C(N)C3O)C2O)C(O)C(O)C1O.O=S(=O)(O)O (stereo unspecified) [Kanamycin sulfate],99.5,106,99.3 (inactive),90.1 (inactive)
CCC=CCC=CCC=CCC=CCC=CCC=CCCC(=O)O [Docosahexaenoic acid],99.8 ± 4.3,97.5 ± 3.1,104 (inactive),105 (inactive)
CCOC(=O)[C@H](CCc1ccccc1)N[C@@H](C)C(=O)N1CCC[C@H]1C(=O)O.O=C(O)C=CC(=O)O,102,99.6,91 (inactive),100 (inactive)
CC12CCC(=O)C=C1CCC1C2C(O)CC2(C)C1CCC2(O)C(=O)CO (stereo unspecified) [Hydrocortisone],98.68 ± 0.34,102 ± 9.9,86.3 (inactive),105 (inactive)
"CCCCC(C)(C)C(O)C=CC1C(O)CC(=O)C1CC=CCCCC(=O)O (stereo unspecified) [16,16-Dimethyl-prostaglandin E2]",100,110,94.7 (inactive),109 (inactive)
CC(=O)OCC1(O)CC23CCC4c5ccoc5C=CC4(C)C2CCC1C3 (stereo unspecified) [Kahweol Acetate],103,95.3,105 (inactive),98.9 (inactive)
"CC(C)(C)c1ccc(S(=O)(=O)Nc2ccc(-n3ccnc3)cc2)cc1 [Stem-Cell Factor/c-Kit Inhibitor, ISCK03]",100,102,103 (inactive),99.6 (inactive)
O=C(c1ccccc1)c1ccc(N2CCOCC2)cc1O [DNA-PK Inhibitor V],94.7,95.7,91.7 (inactive),109 (inactive)
O=C(c1cc2cc(O)ccc2[nH]1)c1cc2cc(O)ccc2[nH]1 [Flt-3 Inhibitor II],67.1,73,99.9 (inactive),195 (active)
CCOC(=O)CCNc1cc(N2CCc3ccccc3CC2)nc(-c2ccccn2)n1,78.8,20.8,171 (active),113 (inactive)
COc1c2occc2cc2ccc(=O)oc12 [Xanthotoxin],101,104,106 (inactive),103 (inactive)
CC1(COc2ccc(CC3SC(=O)NC3=O)cc2)CCCCC1 (stereo unspecified) [Ciglitizone],102,105,96.5 (inactive),90.5 (inactive)
O=C1CN(/N=C/c2ccc(-c3ccc([N+](=O)[O-])cc3)o2)C([O-])=N1.[Na+],93.8,104,97.3 (inactive),111 (inactive)
Nc1nc(=O)c2ncc(=O)[nH]c2[nH]1 [Isoxanthopterin],104,108,92.2 (inactive),94.9 (inactive)
CCCCOc1ccc(-c2cncc(C(=O)NCc3cccnc3N3CCOCC3)c2)cc1Cl,86.9,104,98.3 (inactive),150 (active)
